Bioassay records deposited in PubChem BioAssay by The Scripps Research Institute Molecular Screening Center.
The list is not random: actives were taken first. Their share in the collection is about 3.4%.
TEAD-YAP inh: TEAD-YAP interaction inhibition, primary screen, TEAD-YAP interaction inhibitor project, luminescence, HEK-TIYL cells | TEAD-Gal4/YAP UAS-luciferase luminescence | 1.4% of 640,000 active | inhibition, % at 9.12 µM; in the data active = inhibition above about 32%
GPR151 ag: activators of human GPR151, primary screen, cell-based, PathHunter beta-arrestin, luminescence. G-protein coupled receptor 151 (Homo sapiens), Q8TDV0. PathHunter beta-arrestin GPR151 cells. activation, % at 11.2 µM. 1% of 650,000 active. AID 1508602, 2020; in the data active = activation above about 4.9%
FBW7 activator: FBW7 E3 ligase activators, primary screen, biochemical, AlphaScreen, human; AlphaScreen FBW7–phospho-cyclin E peptide binding, activator screen; normalized activity (activation), % at 26.1 µM; 0.13% of 650,000 active; AID 1259310, 2017; in the data active = normalized activity above about 1.9%;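 note: purified mutant Fbw7 with reduced substrate affinity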
Target sequence (Q969H0 whole entry, looked up): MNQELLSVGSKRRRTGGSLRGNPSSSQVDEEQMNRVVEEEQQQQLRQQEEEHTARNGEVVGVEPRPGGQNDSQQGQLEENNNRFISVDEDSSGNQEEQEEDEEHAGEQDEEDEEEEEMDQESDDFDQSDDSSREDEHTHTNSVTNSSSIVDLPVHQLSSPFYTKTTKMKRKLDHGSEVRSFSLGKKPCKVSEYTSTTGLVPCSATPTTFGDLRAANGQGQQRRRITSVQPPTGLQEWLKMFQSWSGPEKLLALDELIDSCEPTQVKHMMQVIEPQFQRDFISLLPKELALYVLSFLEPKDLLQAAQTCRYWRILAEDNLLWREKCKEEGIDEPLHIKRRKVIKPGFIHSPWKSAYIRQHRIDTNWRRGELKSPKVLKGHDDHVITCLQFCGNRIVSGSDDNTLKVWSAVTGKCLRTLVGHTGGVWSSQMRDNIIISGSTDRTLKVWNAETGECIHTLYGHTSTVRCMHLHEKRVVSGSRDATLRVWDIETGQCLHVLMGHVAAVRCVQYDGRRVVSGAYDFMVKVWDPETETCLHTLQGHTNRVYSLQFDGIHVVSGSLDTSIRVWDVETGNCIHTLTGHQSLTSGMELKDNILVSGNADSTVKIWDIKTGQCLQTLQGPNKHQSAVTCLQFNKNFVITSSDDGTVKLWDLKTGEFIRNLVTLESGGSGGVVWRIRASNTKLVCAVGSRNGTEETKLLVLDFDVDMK
MITF primary: MITF inhibitors, primary screen, biochemical, AlphaScreen, human. AlphaScreen MITF homodimerization, bead proximity signal. inhibition, % at 2.6 µM. 0.91% of 650,000 active. AID 1259374, 2018; in the data active = inhibition above about 50%
GPR151 conf act: GPR151 activators, triplicate retest, confirmation, cell-based, PathHunter beta-arrestin, luminescence; shares compounds with GPR151 ag; GPR151 PathHunter beta-arrestin cells, 90 min; % of EA-reagent control over plate median; activation, % at 11.2 µM; 6,700 tested, under 10 active; AID 1508609, 2020;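 active = mean percent activation across replicates above the confirmation screen cutoff of 4.91%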
GPR119 ag: GPR119 activators in beta-arrestin cells, counter-screen for GPR151 activator project, cell-based, PathHunter beta-arrestin, luminescence, triplicate | shares compounds with GPR151 ag | AID 1508611, 2020 | activation, % at 11.2 µM | 0.3% of 6,700 active | 90 min; 0 = compound-well median, 100 = enzyme-acceptor control;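 active = mean percent activation in the counterscreen above 29.09%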;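 note: counterscreen on off-target GPR119 to flag nonselective hits from the GPR151 activator screen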
Each line names hits and unclear results; the compound was inactive in the other large screens (follow-up assays come after a bar, where shown); ! = not active in a repeat.

O=C(CSc1nc2ccccc2[nH]1)Nc1ccccn1	none
CCN(C(=O)NCc1noc2ccccc12)c1ccccc1	GPR151 ag 5.6 | GPR151 conf act inactive | GPR119 ag inactive
Oc1ccc(CCNc2nc(Nc3nccc4ccccc34)nc3c2ncn3C2CCCCC2)cc1	none
Cc1cc(C)c2c(-n3cccc3)c(C(=O)NCCN(C)C)sc2n1	none
COc1ccc(-c2nc(NCCc3ccc(O)cc3)c3ncn(-c4ccccc4)c3n2)cc1	none
Cc1cc(-c2cnc(N3CCOCC3)nc2C2CCCN(C(=O)C3CCC3)C2)on1 (centres undefined)	none
Cc1ccc(OC(=O)c2ccc(N3C(=O)c4cccc([N+](=O)[O-])c4C3=O)cc2)cc1C	GPR151 ag 5.9 | GPR151 conf act inactive | GPR119 ag inactive
Cc1ccccc1OCC(=O)NNC(=O)C(F)(F)F	GPR151 ag 5.1 | GPR151 conf act inactive | GPR119 ag inactive
COc1cccn2c(C(=O)N3CCC3)c(C(F)(F)F)nc12	GPR151 ag 6.2 | GPR151 conf act inactive | GPR119 ag inactive
O=C(NC1CC1)c1cnc(N2CCN(c3ccccn3)CC2)s1	GPR151 ag 5.0 | GPR151 conf act inactive | GPR119 ag inactive
CN(C1CC1)S(=O)(=O)c1ccc(C(=O)Nc2ncnc3c2CCC3)cc1	none
C=CCNC(=S)NNC(=O)COc1ccc2cc(Br)ccc2c1	GPR151 ag 9.7 | GPR151 conf act inactive | GPR119 ag inactive
Cc1ccc(F)c(Nc2ccc3c(cnn3-c3cc(C(=O)NCCN4CCOCC4)ccn3)c2)c1	none
COc1ccc(OCC(=O)Nc2ccc3oc(=O)ccc3c2)cc1	GPR151 ag 5.8 | GPR151 conf act inactive | GPR119 ag inactive
COc1cc(/C=N/O)cc(Cl)c1OS(=O)(=O)c1ccc(C)cc1	GPR151 ag 4.9 | GPR151 conf act inactive | GPR119 ag inactive
Cc1cccc(N2C(=O)NC(=O)/C(=C\c3cc(C)n(C4CC4)c3C)C2=O)c1	none
Cc1cnc(C)c(NC2CCCCNC2=O)n1 (centres undefined)	GPR151 ag 8.0 | GPR151 conf act inactive | GPR119 ag inactive
COc1ccc(-n2cc(-c3ccccc3)c3c(NCc4ccc5c(c4)OCO5)ncnc32)cc1	GPR151 ag 6.1 | GPR151 conf act inactive | GPR119 ag inactive
Cc1csc(S(=O)(=O)N2CCC(CO)(Cc3ccccc3Cl)CC2)c1	GPR151 ag 27.3 | GPR151 conf act inactive | GPR119 ag inactive
CCOc1ccc(OCC)c(S(=O)(=O)N2CCN(c3ccc(F)cc3)CC2)c1	none
COc1ccc(C2=NN(C(C)=O)C(c3ccccc3)C2)cc1OC (centres undefined)	none
Nc1nc(SCc2ccc(F)cc2)nn1CC(=O)Nc1ccccc1F	GPR151 ag 6.3 | GPR151 conf act inactive | GPR119 ag inactive
CCOCCCNC(=O)c1cc(C(=O)c2cc(F)ccc2O)coc1=N	none
O=c1c2c3c(sc2[nH]c(=S)n1-c1ccccc1)CN(Cc1ccccc1)CC3	GPR151 ag 5.3 | GPR151 conf act inactive | GPR119 ag inactive
NC(=O)c1nn(-c2nc(-c3ccco3)cc(C(F)(F)F)n2)cc1[N+](=O)[O-]	none
CCN1CCN(c2ncnc3sc(C(=O)Nc4cnc5ccccc5c4)c(C)c23)CC1	GPR151 ag 5.3 | GPR151 conf act inactive | GPR119 ag inactive
CN1CCC(CNS(=O)(=O)CCc2ccccc2)CC1	GPR151 ag 5.7 | GPR151 conf act inactive | GPR119 ag inactive
CCOC(=O)c1cccc(Nc2c(-c3ccc(C)c(C)c3)c(=O)c2=O)c1	GPR151 ag 12 | GPR151 conf act inactive | GPR119 ag inactive
CCCCCOc1ccc(/C=C/C(=O)Oc2ccc(C#N)cc2)cc1	none
CCOC(=O)c1[nH]c2ccccc2c1NC(=O)OC	none
COCCOC(=O)C1=C(C)NC2=C(C(=O)CC(c3ccccc3)C2)C1c1ccc(OCc2ccccc2)c(OC)c1 (centres undefined)	none
NC(=O)C1CCN(C(=O)c2ccc3nc(N4CCCCC4)sc3c2)CC1	GPR151 ag 12 | GPR151 conf act inactive | GPR119 ag inactive
NCC(=O)NCC(=O)OCc1ccccc1	GPR151 ag 7.5 | GPR151 conf act inactive | GPR119 ag inactive
CCOC(=O)c1[nH]c(C)c(C(=O)Nc2ccccc2F)c1C	none
COC(=O)CCCC(=O)N1CCC(CCC(=O)Nc2cccc(OC)c2)CC1	none
CCOc1cccc(/C=C2/SC(=S)N(CCC(=O)O)C2=O)c1	GPR151 ag 4.9 | GPR151 conf act inactive | GPR119 ag inactive
NC(=O)c1cccc2nc3ccccc3nc12	GPR151 ag 8.8 | GPR151 conf act inactive | GPR119 ag inactive
CCC(=O)N1c2ccccc2-c2nnc(SC)nc2OC1c1ccc(OC)cc1 (centres undefined)	GPR151 ag 5.6 | GPR151 conf act inactive | GPR119 ag inactive
C=CCOC(=O)C1=C(C)NC(C)=C(C(=O)OCC=C)C1c1cccc(Oc2ccccc2)c1	GPR151 ag 7.1 | GPR151 conf act inactive | GPR119 ag inactive
CN1CCC(NCc2ccccc2C(F)(F)F)CC1	none
COc1ccccc1Cc1nc2cc(C)c(C)cc2[nH]c1=O	none
CCN1CCN(c2ncnc3sc(C(=O)Nc4ccc(F)cc4)c(C)c23)CC1	GPR151 ag 5.2 | GPR151 conf act inactive | GPR119 ag inactive
COc1ccc(S(=O)(=O)Nc2ccccc2SC)cc1Br	GPR151 ag 5.7 | GPR151 conf act inactive | GPR119 ag inactive
CSc1ccc(C(=O)NCc2nc(-c3ccncc3)n[nH]2)s1	none
Cn1c2ccc(Br)cc2c2nnc(SCC(=O)N(c3ccccc3)c3ccccc3)nc21	none
O=C1CCSc2c1cccc2C(=O)NCc1ccc2c(c1)OCO2	GPR151 ag 5.6 | GPR151 conf act inactive | GPR119 ag inactive
COc1cccc(C(=O)N2c3ccccc3NC(=O)CC2C)c1 (centres undefined)	none
CN1C(=O)c2ccc(S(=O)(=O)c3ccc(C(=O)O)cc3)cc2C1=O	GPR151 ag 5.5 | GPR151 conf act inactive | GPR119 ag inactive
Cc1ccc(N/C(N)=N/c2nc(C)cc(C)n2)cc1	none
